# Measured values reported in PMC5540273 (PLoS ONE, 2017).
# How the values were obtained:
# Details in all cases: concentration: 1 μM, replicates: in singlicate; n = 1
# [1] = test system: CLK2
# [2] = test system: CLK3
# [3] = test system: CLK4
# [4] = test system: CSF1R-autoinhibited
# [5] = test system: CSF1R
# [6] = test system: CSK
# [7] = test system: CSNK1A1L
# [8] = test system: CSNK1A1
# [9] = test system: CSNK1D
# [10] = test system: CSNK1E
# [11] = test system: CSNK1G1
# [12] = test system: CSNK1G2
# [13] = test system: CSNK1G3
# [14] = test system: CSNK2A1
# [15] = test system: CSNK2A2
# [16] = test system: T1, CTK
# T1 construct: gene MATK
# [17] = test system: DAPK1
# [18] = test system: DAPK2
# [19] = test system: DAPK3
# [20] = test system: T2, DCAMKL1
# T2 construct: gene DCLK1
# 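Further: KINOMEscan kinase panel screen.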
Compound,%Inh [1] [%],%Inh [2] [%],%Inh [3] [%],%Inh [4] [%],%Inh [5] [%],%Inh [6] [%],%Inh [7] [%],%Inh [8] [%],%Inh [9] [%],%Inh [10] [%],%Inh [11] [%],%Inh [12] [%],%Inh [13] [%],%Inh [14] [%],%Inh [15] [%],%Inh [16] [%],%Inh [17] [%],%Inh [18] [%],%Inh [19] [%],%Inh [20] [%]
Cl.O=C(Nc1ccc(Oc2ccc3[nH]c(NC(=O)c4ccco4)nc3c2)cc1)Nc1cc(C(F)(F)F)ccc1F [GW683134],0,0,61,0,99.8,0,0,2,10,0,0,0,7,9,0,6,3,0,20,19
Cc1cc(-c2ccnc(Nc3cccc(C#N)c3)n2)cc(C)c1O [GSK1440913],89,91.5,95.8,13,14,0,30,0,76,90.3,17,12,55,40,46,4,20,9,5,8
Cc1ccc(O)cc1Nc1ccnc2cc(-c3ccc(CN4CCCCC4)o3)ccc12 [GW557777],0,0,0,0,96.7,82,44,84,27,34,6,5,7,0,0,27,16,3,1,25
Cc1ccc(O)cc1Nc1ccnc2ccc(C(C)(C)C)cc12 [GW856805],26,0,3,0,32,53,20,40,13,1,19,5,0,1,7,21,13,8,7,2
Nc1ncc(-c2cn[nH]c2)c2scc(-c3ccc4c(c3)CCN4C(=O)Cc3ccccc3)c12 [GSK2593067],0,0,55,51,99.9,68,9,0,4,32,6,24,27,11,0,12,0,0,22,0
O=C(O)C(F)(F)F.O=c1[nH]ccc2nc(N[C@@H]3CCNC3)nc(Nc3ccc4c(c3)S(=O)(=O)CC4)c12 [GSK2181306],95,17,80,0,86,5,90,97.7,96.7,96.3,85,87,94.4,99.2,99.9,16,99.5,97.8,99.6,95.7
O=C(Nc1n[nH]c2cc(-c3cccs3)ccc12)C1CC1 [SB-731284],21,13,0,0,0,13,0,20,0,8,0,0,0,62,80,45,12,2,3,12
O=C(Nc1c(F)cccc1F)c1cc(C(=O)c2ccccc2F)c[nH]1 [GSK1326180],0,2,0,32,1,0,5,16,0,20,0,0,21,0,0,0,0,4,4,0
COc1ccc(C)c(Nc2ccnc(Nc3ccc(-c4cnc[nH]4)cc3)n2)c1.Cl [GW784041],0,7,13,0,67,9,2,21,16,27,15,0,8,0,5,0,7,10,6,7
COC(=O)Nc1nc2ccc(Oc3ccc(NC(=O)Nc4cc(C(F)(F)F)ccc4F)cc3)cc2[nH]1.Cl [GW654607],0,0,48,30,99.8,0,0,0,0,13,0,0,24,0,2,0,2,0,11,16
COc1ccc(C2=C(Nc3cccc(O)c3)C(=O)NC2=O)cc1 [SB-390766],84,22,85,0,0,15,7,0,94,20,4,0,19,0,19,1,0,0,52,13
Cc1ccccc1CC(=O)N1CCc2cc(-c3cn(C)c4ncnc(N)c34)ccc21 [GSK2603346],0,6,0,0,89,0,22,9,9,84,12,5,17,30,15,14,0,0,0,0
Cl.Cl.NCC(NC(=O)c1cc(-c2cccnc2)c(-c2ccnc3[nH]ccc23)s1)c1ccccc1 (centres unmarked) [GSK1323434],51,12,60,30,44,0,77,91.5,96.7,99,39,63,68,32,40,0,59,21,27,21
CN(c1ccc(F)c(NC(=O)c2cccc(OC(C)(C)C#N)c2Cl)c1)c1ccc2nc(NC(=O)C3CC3)sc2n1,0,0,0,17,99.8,16,14,9,0,0,0,12,0,35,10,13,4,0,4,0
CCNC(=O)/C=C/c1n[nH]c2cc(Sc3ccccc3C(=O)NC)ccc12,0,14,3,36,99.8,3,0,21,0,18,13,0,13,24,0,6,13,8,15,0
O=C(Nc1n[nH]c2nc(-c3ccccc3)ccc12)C1CC1 [SB-708999],0,1,0,36,0,0,15,0,13,0,0,0,68,23,75,0,0,11,4,4
O=C(Nc1n[nH]c2nc(-c3cccc(O)c3)ccc12)C1CC1 [SB-711805],20,16,0,0,0,100,6,0,11,34,6,0,25,52,82,0,17,0,23,17
Cn1cc(-c2ccc3c(c2)CCN3C(=O)Cc2cc(F)cc(F)c2F)c2c(N)ncnc21 [GSK2634140],0,24,16,0,87,0,17,0,13,47,23,8,18,12,0,0,0,0,0,0
Cc1ccc(Nc2ccnc(Nc3ccc(C)c(F)c3)n2)cc1O.Cl [GW582868],86,3,14,25,29,0,12,0,0,19,0,0,0,0,9,0,0,0,4,11
COc1cccc(C2=C(Nc3cccc(O)c3)C(=O)NC2=O)c1 [SB-390771],61,17,72,45,37,100,10,0,32,29,9,0,15,0,8,0,14,0,16,21

Compound,%Inh [1] [%],%Inh [2] [%],%Inh [3] [%],%Inh [4] [%],%Inh [5] [%],%Inh [6] [%],%Inh [7] [%],%Inh [8] [%],%Inh [9] [%],%Inh [10] [%],%Inh [11] [%],%Inh [12] [%],%Inh [13] [%],%Inh [14] [%],%Inh [15] [%],%Inh [16] [%],%Inh [17] [%],%Inh [18] [%],%Inh [19] [%],%Inh [20] [%]
COC(=O)Nc1nc2ccc(Oc3ccc(CC(=O)Nc4cc(C(F)(F)F)ccc4F)cc3)cc2[nH]1 [GW680903],0,0,3,50,71,0,0,0,0,0,0,0,14,0,0,0,0,0,0,11
Cc1ccc(NC(=O)c2ccc(Cl)c(Cl)c2)cc1-c1ccc(C(=O)Nc2ccncc2)cc1 [GSK1398460],0,17,17,7,99.9,1,8,0,7,18,12,16,36,0,2,0,11,0,18,22
COc1cccc(NC(=O)NCCNc2ccnc(Nc3ccc(F)cc3)n2)c1 [GSK1379879],0,0,20,20,11,0,0,0,0,0,0,0,23,0,7,0,0,0,17,9
CC(C)(C)c1ccc(C(=O)Nc2cn3cc(-n4ccnc4)ccc3n2)cc1,79,16,84,0,46,0,34,60,84,70,0,12,0,0,7,24,0,16,2,29
CN(c1ccc(NC(=O)Nc2cccc(Cl)c2)cc1)c1ccnc(N)n1.Cl [GW830707],0,0,0,0,99.5,7,0,0,18,0,12,0,0,0,0,13,0,0,0,0
CN(c1ccc(NC(=O)N2CCN(CCCN3CCOCC3)CC2)cc1)c1ccnc(Nc2ccc(CS(C)(=O)=O)cc2)n1.Cl [GW830899],0,0,0,0,66,24,79,25,5,0,19,6,5,0,0,0,4,0,0,0
COc1cc(Nc2ccnc3cc(-c4ccncc4)ccc23)cc(OC)c1OC.Cl [GW494610],0,0,29,22,49,79,18,11,46,38,0,0,7,7,0,0,0,0,9,0
O=C(Nc1n[nH]c2nc(-c3ccccc3O)ccc12)C1CC1 [SB-711880],16,0,11,16,0,0,76,25,0,0,0,0,28,49,84,36,12,0,21,22
CN(C)c1ncnc2nc[nH]c12 [SKF-31736],23,0,0,0,6,0,0,0,0,4,3,0,0,0,5,36,7,3,20,32
COc1cccc(-c2nc(-c3ccccc3)[nH]c2-c2ccncc2)c1 [SB-610250],0,27,8,0,2,0,19,47,66,68,0,0,22,0,0,0,0,0,19,14
COc1ccc(NC(=O)c2ccoc2)cc1-c1ccc(C(=O)NCC2CC2)cc1 [GW810437],16,0,6,3,7,0,8,0,0,3,0,0,0,0,0,15,0,17,13,0
CCn1c(-c2nonc2N)nc2c(-c3ccccc3)ncc(OCCCN)c21.O=C(O)C(F)(F)F.O=C(O)C(F)(F)F [GSK260205],0,5,4,0,2,0,46,69,94.2,98.7,10,0,29,22,31,0,10,2,25,0
Nc1cccc(-c2ccc3c(N)n[nH]c3c2)c1 [GSK2193613],10,0,64,17,2,0,13,0,8,5,13,0,18,27,61,0,0,6,4,13
O=C(O)C(F)(F)F.O=c1[nH]ccc2nc(N[C@@H]3CCNC3)nc(Nc3cc(Cl)cc(Cl)c3)c12 [GSK2188764],95.9,34,82,0,69,18,56,94,79,91.3,77,94.2,95.1,98.9,100,0,97.3,97.4,100,86
CC(C)c1nc(-c2ccc(F)c(NS(=O)(=O)c3c(F)cccc3F)c2)c(-c2ccnc(Nc3ccc(N4CCOCC4)nc3)n2)s1 [GSK1804250],9,6,21,14,94.5,97.4,19,10,33,36,7,4,12,10,0,30,14,5,20,12
COc1cc(Nc2nccc(N3CCC(NC(=O)Nc4ccc5c(c4)OCO5)C3)n2)cc(OC)c1OC (centres unmarked) [GSK1379766],0,2,0,0,41,0,0,0,0,20,10,0,4,4,16,0,5,0,7,7
CC(C)c1nc(-c2cccc(NS(=O)(=O)c3c(F)cccc3F)c2)c(-c2ccnc(Nc3ccc(N4CCOCC4)nc3)n2)s1.Cl [GSK1723980],0,0,0,0,52,96.5,0,95.1,0,10,2,0,0,2,0,37,3,0,0,11
Cc1ccc(C)c(NC(=O)Nc2ccc(C)c(-c3ccc(C(=O)Nc4ccncc4)cc3)c2)c1 [GSK1398473],0,3,0,0,89,0,11,0,0,30,3,15,32,15,0,0,26,0,2,13
CN(c1ccc2c(c1)nc(NCc1ccccc1)n2C)c1ccnc(Nc2ccc(CS(C)(=O)=O)cc2)n1.Cl [GW811603],0,43,0,80,100,14,0,36,0,18,0,4,0,16,8,5,13,0,0,0
CCOc1nccc(-c2c(-c3ccc(F)cc3)ncn2C2CCNCC2)n1 [SB-249175],0,11,100,31,28,0,45,97.4,95.3,99.4,0,32,0,56,65,0,0,0,0,25
